CYP2C9 inhib – inhibitors of human CYP2C9 | P11712 | CYP2C9 Supersomes, luciferin-H conversion, luminescence | inhibition, % at 5 µM | actives 20% (n = 96,000) | AID 777;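 active = blocking of liver enzyme CYP2C9 beyond about 50% at 5 µM, limit read from the data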
CYP2C9 activ – increases human cytochrome P450 2C9 activity. P11712. recombinant CYP2C9, luciferin-H conversion, luminescence; stronger effect = higher value; factor 1 = untreated enzyme, 0 = blocked. activation factor at 5 µM. actives 1.4% (n = 96,000);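 active = activation factor of 2 or more for CYP2C9 at a 5 µM dose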;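 also: 0 = sulfaphenazole-blocked wells and 1 = vehicle-only wells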
CYP2C19 inh – blocks human cytochrome P450 2C19; actives 21% (n = 96,000); CYP2C19 Supersomes, luciferin-H EGE luminescence, 30 min; P33261; inhibition, % at 5 µM;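 active = CYP2C19 inhibition above a set limit at 5 µM in the primary screen, cut at about 50% in these data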;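 also: plate controls were negative control wells for no effect and 2.5 mM tranylcypromine positive control for full effect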
Target sequence (P33261 whole entry, looked up): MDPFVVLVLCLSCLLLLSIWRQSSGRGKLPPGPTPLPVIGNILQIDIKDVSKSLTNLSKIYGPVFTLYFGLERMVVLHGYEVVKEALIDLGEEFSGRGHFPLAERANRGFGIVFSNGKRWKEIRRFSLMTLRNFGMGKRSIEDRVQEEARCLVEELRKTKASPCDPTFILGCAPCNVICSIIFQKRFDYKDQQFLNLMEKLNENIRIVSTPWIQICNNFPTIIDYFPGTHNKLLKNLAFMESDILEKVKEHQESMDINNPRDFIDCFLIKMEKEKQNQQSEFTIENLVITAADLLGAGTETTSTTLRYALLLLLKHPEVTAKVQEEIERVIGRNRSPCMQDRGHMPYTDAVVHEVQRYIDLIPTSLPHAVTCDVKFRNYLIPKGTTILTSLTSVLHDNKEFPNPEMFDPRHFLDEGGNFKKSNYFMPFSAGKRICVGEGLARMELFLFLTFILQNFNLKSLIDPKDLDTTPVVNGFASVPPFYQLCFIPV
CYP2C19 activ – increases human CYP2C19 enzyme activity. 96,000 tested, under 10 active. recombinant CYP2C19, luciferin-H EGE luminescence; stronger effect = higher value; 0 = fully inhibited enzyme, 1 = untreated enzyme. activation factor at 5 µM. P33261;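 active = activation factor of at least 2 at 5 µM in the primary screen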;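 also: 0 = wells with 2.5 mM tranylcypromine and 1 = vehicle-only wells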
Starred values were filed as active, the others as inactive. This is a sample that favours compounds with a hit; in the whole collection about 31% have one here.

Screening CC(C)(C)OC(=O)N1CCCC(C(=O)CC#N)C1 (stereo not given) returned CYP2C9 inhib 66*, CYP2C9 activ 0.3, CYP2C19 inh 37 and CYP2C19 activ 0.6.
For CCOc1ccc(OCC)c(NC(=O)CNS(=O)(=O)c2cccs2)c1 the results were CYP2C9 inhib 34, CYP2C9 activ 0.7, CYP2C19 inh 30 and CYP2C19 activ 0.7.
COC(=O)c1ccc(NC(=O)CCNS(=O)(=O)c2cccc3nonc23)cc1 was read as CYP2C9 inhib 26, CYP2C9 activ 0.7, CYP2C19 inh 72* and CYP2C19 activ 0.3.
Screening CCC(=O)c1ccc(OCC(O)Cn2c(C)nc3ccccc32)cc1 (stereo not given) returned CYP2C9 inhib 50*, CYP2C9 activ 0.5, CYP2C19 inh 72* and CYP2C19 activ 0.3.
Screening CSc1cccc(NC(=O)c2nnn(Cc3ccccc3)c2N)c1 returned CYP2C9 inhib 18, CYP2C9 activ 0.8, CYP2C19 inh 11 and CYP2C19 activ 0.9.
Screening CC(C)n1cc(-c2ccc(Cl)cc2)cc(C#N)c1=O returned CYP2C9 inhib 20, CYP2C9 activ 0.8, CYP2C19 inh 1 and CYP2C19 activ 1.
Screening CC(=O)c1sc2nc(=O)c(C)nn2c1C returned CYP2C9 inhib -12, CYP2C9 activ 1.1, CYP2C19 inh -5 and CYP2C19 activ 1.1.
Screening O=C(Nc1cccc(NC(=O)c2ccco2)c1)c1ccc2c(c1)OCO2 returned CYP2C9 inhib 30, CYP2C9 activ 0.7, CYP2C19 inh 50* and CYP2C19 activ 0.5.
`CCCc1ccc(C(=O)N2CCN(c3ccccc3OCC)CC2)cc1` gave CYP2C9 inhib 76*, CYP2C9 activ 0.2, CYP2C19 inh 88* and CYP2C19 activ 0.1.
Cc1cc(=O)oc2cc(NC(=O)C3COc4ccccc4O3)ccc12 (stereo not given) was read as CYP2C9 inhib -9, CYP2C9 activ 1.1, CYP2C19 inh 10 and CYP2C19 activ 0.9.
`O=c1[nH]c(Nc2ccc(F)cc2)cc2ccccc12` gave CYP2C9 inhib 78*, CYP2C9 activ 0.2, CYP2C19 inh 86* and CYP2C19 activ 0.1.
For CSc1ccc(Cl)c(C(=O)NC2CCCC2)c1 the results were CYP2C9 inhib 6, CYP2C9 activ 0.9, CYP2C19 inh 22 and CYP2C19 activ 0.8.
For COc1ccc(C2CC(=O)C3=C(C2)Nc2ccccc2N(C(C)=O)C3c2ccco2)cc1 (stereo not given) the results were CYP2C9 inhib 46, CYP2C9 activ 0.5, CYP2C19 inh 9 and CYP2C19 activ 0.9.
`Cc1cc2ncn(C(=O)c3c(-c4ccccc4Cl)noc3C)c2cc1C` gave CYP2C9 inhib 44, CYP2C9 activ 0.6, CYP2C19 inh 38 and CYP2C19 activ 0.6.
For CC(=O)c1c(C)[nH]c(C(=O)Nc2ccc3c(c2)OCCO3)c1C the results were CYP2C9 inhib -23, CYP2C9 activ 1.2, CYP2C19 inh 5 and CYP2C19 activ 0.9.
Screening Cc1cc(-c2nnc3sc(C4CCCCC4)nn23)n[nH]1 returned CYP2C9 inhib 2, CYP2C9 activ 1, CYP2C19 inh 73* and CYP2C19 activ 0.3.
Screening C=CCN(C1CCCCC1)S(=O)(=O)c1ccc2c(c1)oc(=O)n2C returned CYP2C9 inhib 20, CYP2C9 activ 0.8, CYP2C19 inh 40 and CYP2C19 activ 0.6.
For Cc1cccc(C)c1N1CCN(c2ccc3nnc(C(F)(F)F)n3n2)CC1 the results were CYP2C9 inhib 89*, CYP2C9 activ 0.1, CYP2C19 inh 64* and CYP2C19 activ 0.4.
Screening CCOc1cccc(-c2nnc3sc(C4CCCCC4)nn23)c1 returned CYP2C9 inhib 43, CYP2C9 activ 0.6, CYP2C19 inh 94* and CYP2C19 activ 0.1.
O=c1c(Cc2ccc(F)cc2)c(O)ccn1Cc1cccc(Cl)c1 was read as CYP2C9 inhib 16, CYP2C9 activ 0.8, CYP2C19 inh 21 and CYP2C19 activ 0.8.
`COc1ccc(NC(=O)C2CSC3c4ccccc4C(=O)N23)cc1` (stereo not given) gave CYP2C9 inhib 60*, CYP2C9 activ 0.4, CYP2C19 inh 70* and CYP2C19 activ 0.3.
c1ccc(CN2CCN(c3ncnc4nc[nH]c34)CC2)cc1 was read as CYP2C9 inhib 4, CYP2C9 activ 1, CYP2C19 inh 37 and CYP2C19 activ 0.6.
`COc1cc(CCC(=O)OCc2nnc(-c3ccccc3)o2)cc(OC)c1OC` gave CYP2C9 inhib 82*, CYP2C9 activ 0.2, CYP2C19 inh 64* and CYP2C19 activ 0.4.
Screening CCCCCC(=O)N1CCCC(c2nc(-c3ccc(OC)cc3)no2)C1 (stereo not given) returned CYP2C9 inhib 67*, CYP2C9 activ 0.3, CYP2C19 inh 64* and CYP2C19 activ 0.4.
For CN(C)C(=O)c1c2c(nc3ccccc13)-c1ccccc1CC2 the results were CYP2C9 inhib 23, CYP2C9 activ 0.8, CYP2C19 inh 11 and CYP2C19 activ 0.9.
`CCOc1ccc(C(=O)/C=C/c2ccc(SC)cc2)cc1` gave CYP2C9 inhib 28, CYP2C9 activ 0.7, CYP2C19 inh 62* and CYP2C19 activ 0.4.
CCC1(C)Cc2c(sc3nnn(CC(=O)Nc4ccccc4)c(=O)c23)CO1 (stereo not given) was read as CYP2C9 inhib 68*, CYP2C9 activ 0.3, CYP2C19 inh 89* and CYP2C19 activ 0.1.
`O=c1[nH]c2cc3c(cc2cc1C(c1nnnn1Cc1ccccc1)N1CCCCCC1)OCCO3` (stereo not given) gave CYP2C9 inhib 18, CYP2C9 activ 0.8, CYP2C19 inh 14 and CYP2C19 activ 0.9.
CCN(Cc1cc2cc(OC)ccc2[nH]c1=O)C(=O)c1ccncc1 was read as CYP2C9 inhib 68*, CYP2C9 activ 0.3, CYP2C19 inh 74* and CYP2C19 activ 0.3.
Screening Cc1cc2nnc(SCC(=O)NCc3cccs3)n2c2ccccc12 returned CYP2C9 inhib -221, CYP2C9 activ 3.2*, CYP2C19 inh 49 and CYP2C19 activ 0.5.
For Cc1ccc(N2C(=O)C(O)(C(F)(F)F)C3=C2CC(C)(C)CC3=O)cc1C (stereo not given) the results were CYP2C9 inhib 11, CYP2C9 activ 0.9, CYP2C19 inh 20 and CYP2C19 activ 0.8.
For COc1ccc(OCCC(=O)OCc2c(C)noc2C)cc1 the results were CYP2C9 inhib 36, CYP2C9 activ 0.6, CYP2C19 inh 28 and CYP2C19 activ 0.7.
For COc1cccc(OC)c1OCC(C)CNCC1CCCO1 (stereo not given) the results were CYP2C9 inhib 6, CYP2C9 activ 0.9, CYP2C19 inh 6 and CYP2C19 activ 0.9.
CCN(CC(=O)Nc1cc(C)nn1-c1nc(C)cc(C)n1)Cc1ccccc1 was read as CYP2C9 inhib 83*, CYP2C9 activ 0.2, CYP2C19 inh 69* and CYP2C19 activ 0.3.
Screening COC(=O)C1=C(N)Oc2cc(C)n(Cc3cccnc3)c(=O)c2C1c1ccc(OC)c(OC)c1OC (stereo not given) returned CYP2C9 inhib 36, CYP2C9 activ 0.6, CYP2C19 inh 22 and CYP2C19 activ 0.8.
Screening C=CCSc1nnnn1-c1ccc(OC)cc1 returned CYP2C9 inhib 66*, CYP2C9 activ 0.3, CYP2C19 inh 98* and CYP2C19 activ 0.
Screening CN(C(=O)C12CC3CC(CC(C3)C1)C2)C1CCS(=O)(=O)C1 (stereo not given) returned CYP2C9 inhib -5, CYP2C9 activ 1.1, CYP2C19 inh -4 and CYP2C19 activ 1.
